The values that follow come from PubChem BioAssay (NCI).

Experiment [1] is described as follows: NCI Yeast Anticancer Drug Screen. Data for the rad50 strain (AID 155).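 Further: 0% = growth of vehicle-only cultures of the same strain.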 Particulars: S. cerevisiae rad50 strain growth inhibition, active compounds read high; at 50.0 µM unless noted. The gist of the method: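 Inhibition values express reduced yeast growth in compound-treated cultures relative to vehicle-treated controls.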
The nature of experiment [2]: NCI Yeast Anticancer Drug Screen. Data for the mec2-1 strain (AID 157). Particulars: S. cerevisiae mec2-1 strain, active compounds read high; at 50.0 µM unless noted. In a few lines:
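Each compound was tested on mec2-1 yeast, a strain altered in DNA damage repair or cell cycle control. Growth inhibition is reported relative to vehicle.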

Experiment [3] is described as follows: NCI Yeast Anticancer Drug Screen. Data for the sgs1 mgt1 strain (AID 161).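 Further: 0% = growth of cultures given vehicle only.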 Particulars: S. cerevisiae sgs1 mgt1 strain, active compounds read high; at 50.0 µM unless noted. In a few lines:
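Test agents were incubated with a DNA-repair-mutant yeast strain. Growth was then read and compared against vehicle-treated controls.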

The nature of experiment [4]: NCI Yeast Anticancer Drug Screen. Data for the cln2 rad14 strain (AID 165).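 Further: 0% = growth equal to vehicle treated cultures.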 Particulars: S. cerevisiae cln2 rad14 strain, active compounds read high; at 50.0 µM unless noted. In a few lines: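 Test compounds were added to cln2 rad14 yeast cultures; inhibition of growth was then determined by comparison with vehicle treatment.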
A short description of experiment [5]: NCI Yeast Anticancer Drug Screen. Data for the bub3 strain (AID 167). Particulars: S. cerevisiae bub3 mutant strain, active compounds read high; at 50.0 µM unless noted. In a few lines: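 Steps: expose the mutant yeast strain to compound; grow alongside vehicle-treated cultures; measure growth; express inhibition against the vehicle cultures.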
Experiment [6] in a line: NCI Yeast Anticancer Drug Screen. Data for the mlh1 rad18 strain (AID 175). Particulars: S. cerevisiae mlh1 rad18 strain growth inhibition, active compounds read high; at 50.0 µM unless noted. The gist of the method:
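Inhibition values reflect reduced growth of mutant yeast versus vehicle-treated controls following compound exposure; the mutations affect DNA damage repair.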

About 79,000 compounds went through this panel and 15% of them were active in at least one assay; those are over-represented in the sample as a whole. Unmarked numbers belong to inactive results. Calls of active or inactive are those of the source. No stated cut-off is given here; in the data, active means growth inhibition above about 70%; inactive means the rest.

For the molecule `C[N+]12CCCCC1C(CN1C(=O)c3ccccc3C1=O)CCC2` (stereo not given), the growth inhibition is 0.65% in experiment [1]; -6.05% in experiment [2]; 35.7% in experiment [3]; 10.9% in experiment [4]; 28.8% in experiment [5]; -40% in experiment [6].

`CC(=O)c1cccc(NC(=O)Oc2ccc(-c3ccccc3)cc2Cl)c1`: the growth inhibition in experiment [1] is 99.2% (active); in experiment [2], 99.6% (active); in experiment [3], 99.5% (active); in experiment [4] it was 98.8% (active); in experiment [5], 99.5% (active); in experiment [6], 99.3% (active).

`CC1(C)C2CC(O)C1CCC2=O` (stereo not given): the growth inhibition in experiment [1] was -4.15%; in experiment [2], -16.2%; in experiment [3], -33.8%; in experiment [4] it was 6%; in experiment [5] it was -21%; in experiment [6], -35.5%.

Consider `O=c1[nH]cc(Br)c(=O)[nH]1`, for which the growth inhibition was 28.8% in experiment [1]; 19.7% in experiment [2]; 13.7% in experiment [3]; 9.3% in experiment [4]; 21.9% in experiment [5]; 37% in experiment [6].

`CC(=O)NC1C(OCc2ccccc2)OC(CO)C(O)C1OC(C)C(=O)N[C@@H](C)C(=O)N[C@H](CCC(=O)OCCNc1c2ccccc2nc2cccc([N+](=O)[O-])c12)C(N)=O` (stereo not given in full): the growth inhibition in experiment [1] is 87.2% (active); in experiment [2] it was 90.8% (active); in experiment [3] it was 90.4% (active); in experiment [4] it was 90.5% (active); in experiment [5], 88.7% (active); in experiment [6] it was 86.8% (active).

On to `CC[O-].CC[O-].CN(C)c1ccc([O-])cc1.CN(C)c1ccc([O-])cc1.[Ti+4]`, for which the growth inhibition in experiment [1] was -29.9%; in experiment [2], 9.5%; in experiment [3] it was 2.2%; in experiment [4] it was 20.2%; in experiment [5] it was -9.15%; in experiment [6], -1.8%.

Regarding `C(=Nc1ccc(N=Cc2ccco2)cc1)c1ccco1`, the growth inhibition in experiment [1] is 10.8%; in experiment [2] it was 2.3%; in experiment [3] it was 0.5%; in experiment [4], -8.1%; in experiment [5], -8.5%; in experiment [6], 7.35%.

In the case of `Cc1ccc(S(=O)(=O)N2CCCSCC2)cc1`, the growth inhibition in experiment [1] was -11.6%; in experiment [2], -6.7%; in experiment [3], -17.5%; in experiment [4], -6.95%; in experiment [5] it was -11.6%; in experiment [6], -16.1%.

With `CC(CC(C)C(=O)O)C(=O)O` (stereo not given), the growth inhibition in experiment [1] is -13.5%; in experiment [2], -28.2%; in experiment [3] it was -24.1%; in experiment [4], 0.4%; in experiment [5] it was -47.8%; in experiment [6], 3.25%.

On to `CCCCCC(=O)NNC(=O)CCCCC`, for which the growth inhibition was 7.35% in experiment [1]; 13.8% in experiment [2]; 7.2% in experiment [3]; -4.95% in experiment [4]; -21.8% in experiment [5]; 15.1% in experiment [6].

In the case of `COC(=O)C1(C)C=C(Nc2ccccc2)C(=O)N1c1ccccc1` (stereo not given), the growth inhibition in experiment [1] was -3.45%; in experiment [2], -19.8%; in experiment [3] it was 6.2%; in experiment [4] it was 21.8%; in experiment [5], 23.4%; in experiment [6], 2.25%.

On to `C=C(C#N)CSc1c(Cl)c(Cl)c(Cl)c(Cl)c1Cl`, for which the growth inhibition is 34.5% in experiment [1]; 13% in experiment [2]; 9.2% in experiment [3]; 17.7% in experiment [4]; 16.8% in experiment [5]; 62.6% in experiment [6].

Take `O=C(O)Cc1cc(=O)oc2ccccc12`: the growth inhibition in experiment [1] is 7.4%; in experiment [2], -12.3%; in experiment [3], 8.2%; in experiment [4], -15.8%; in experiment [5] it was -6.8%; in experiment [6] it was 8.75%.

`O=C(O)Cn1c(=O)[nH]c(=O)c2[nH]cnc21`: the growth inhibition in experiment [1] is 4.6%; in experiment [2], -26.4%; in experiment [3], -0.3%; in experiment [4], 13.8%; in experiment [5], -9.2%; in experiment [6], -12%.

For `O=C(O)c1ccc(Nc2c3ccccc3nc3ccccc23)cc1`, the growth inhibition was 49% in experiment [1]; 11.6% in experiment [2]; 37.3% in experiment [3]; 17.2% in experiment [4]; 26.8% in experiment [5]; 24.6% in experiment [6].

Consider `O=C1c2ccccc2C(=O)N1C/C=C/CO`, for which the growth inhibition in experiment [1] is 11.5%; in experiment [2] it was 8.75%; in experiment [3], -1.45%; in experiment [4], 7.6%; in experiment [5] it was 0.95%; in experiment [6] it was 1.15%.

For `COc1ccc(OC)c(NC(=O)C(=O)C(C(C)=O)c2nc3ccc(Cl)cc3[nH]c2=O)c1` (stereo not given), the growth inhibition was -12.8% in experiment [1]; 7.75% in experiment [2]; -15.5% in experiment [3]; 12% in experiment [4]; 2.5% in experiment [5]; -7.35% in experiment [6].

Turning to `CCOC(=O)C(=CN1CCNC1=S)C(=O)OCC`, the growth inhibition in experiment [1] is -30.6%; in experiment [2] it was -33.6%; in experiment [3], -25.6%; in experiment [4], -1.6%; in experiment [5] it was -15.8%; in experiment [6], -3.85%.

On to `C[N+](C)(CCCCCCCCCC[N+](C)(C)CC(=O)c1ccccc1)CC(=O)c1ccccc1`, for which the growth inhibition in experiment [1] was 36.2%; in experiment [2], -7.25%; in experiment [3] it was 24.7%; in experiment [4], -11.8%; in experiment [5], 0.4%; in experiment [6] it was 18.1%.

On to `NC(CCO)P(=O)(O)O` (stereo not given), for which the growth inhibition in experiment [1] was 13.3%; in experiment [2], -6.05%; in experiment [3], -20.2%; in experiment [4], -55.7%; in experiment [5] it was 2.05%; in experiment [6], -4.6%.
